Among all 310,000 compounds or so, about 17,000 (5.5%) were called active. A call without a number means that no potency is given here. About 11% were inconclusive and are not listed. Only a selection was taken, and actives are over-represented in it overall. Unmarked numbers belong to inactive results. Calls come from the whole dose curve; as a rule, active = well fitted inhibition curve with a large enough effect; inconclusive = small, poorly fitted or top-dose-only effect, or effect the other way; inactive = no such curve, though single readings can be large or run the other way.
These molecules were tested against Nuclear receptor ROR-gamma (Mus musculus) (UniProt P51450) (assay: qHTS for inhibitors of ROR gamma transcriptional activity). Settings: Drosophila S2 Gal4-RORgamma UAS-luciferase reporter, 20 h; series mostly up to 53.6 µM.
Outline: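 A Gal4/UAS one-hybrid system in insect cells: metallothionein-promoter Gal4–ROR gamma fusion plus Photinus luciferase reporter. Copper sulfate 700 uM final, 20 hr ambient incubation, luminescent detection after 10 min with reagent.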
Note: nearly all actives have a fitted effect of over 60% in size.
Potency is the fitted concentration of half-maximal effect.

Chain of Nuclear receptor ROR-gamma (Mus musculus) (P51450 whole entry, looked up, the tested form may be a part): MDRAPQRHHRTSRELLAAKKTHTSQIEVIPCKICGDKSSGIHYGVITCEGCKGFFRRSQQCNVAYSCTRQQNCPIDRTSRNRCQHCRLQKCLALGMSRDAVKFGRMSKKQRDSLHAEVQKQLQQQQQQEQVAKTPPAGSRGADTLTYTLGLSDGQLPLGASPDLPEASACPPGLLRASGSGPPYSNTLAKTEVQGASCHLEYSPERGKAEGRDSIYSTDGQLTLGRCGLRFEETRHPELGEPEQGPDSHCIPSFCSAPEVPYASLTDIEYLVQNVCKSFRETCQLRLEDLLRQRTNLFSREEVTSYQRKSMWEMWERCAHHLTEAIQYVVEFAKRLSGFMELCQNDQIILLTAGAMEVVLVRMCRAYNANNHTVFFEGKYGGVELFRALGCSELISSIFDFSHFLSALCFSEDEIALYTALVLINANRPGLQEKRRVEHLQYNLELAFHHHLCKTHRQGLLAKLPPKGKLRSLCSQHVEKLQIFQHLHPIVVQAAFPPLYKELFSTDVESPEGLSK

Structure (SMILES)	Potency	activity change, negative = inhibition
N#CC1=C(SCc2ccc(C#N)cc2)N=C(N)C(c2nc(-c3ccccc3)cs2)C12CCCCC2 (centres undefined)	11.2 µM (active)	–
Cc1cccc(N(Cc2ccccc2)C(=O)c2ccccc2F)c1	inactive	–
Cc1ccsc1C(=O)N[C@@H](C)c1nnc2ccccn12	inactive	–
COCCCNC(=S)NCCNc1nc2cc(C)c(C)cc2cc1C#N	15.8 µM (active)	–
Cc1ccccc1-n1nnc2c(=O)oc3ccccc3c21	7.94 µM (active)	–
S=c1[nH]nc(-c2cccs2)n1/N=C/c1cn(-c2ccccc2)nc1-c1ccc(Cl)cc1	inactive	–
CC(C)CN(CC(C)C)C(=O)CN1c2cccc3cccc(c23)S1(=O)=O	inactive	–
COc1ccc(-n2ncc3c(SCC(=O)NNC(C)=O)ncnc32)cc1	inactive	–
CN(C(=O)c1ccccn1)c1nnc(-c2ccccn2)s1	10 µM (active)	–
N#C/C(C(=O)N1CCOCC1)=C1/SC(Cc2ccc(F)cc2)C(=O)N1c1ccccc1 (centres undefined)	inactive	–
CCn1c(Cc2ccccc2)nnc1SCc1nc2ccccc2c(=O)[nH]1	inactive	–
COc1ccccc1OCC(O)CN1CCOCC1 (centres undefined)	inactive	–
COCCNc1ncnc2c1nc1n2CCCC1	inactive	–
O=C(CCN1C(=O)[C@@H]2Cc3ccccc3CN2C1=O)NCCc1ccccc1	inactive	–
CCOc1ccc(N(CC(=O)NCC2CCCO2)S(=O)(=O)c2ccc(C)cc2)cc1 (centres undefined)	inactive	–
COCCn1c(SCC(=O)N2CCCCCC2)nc2c(c1=O)SCC2	inactive	–
O=C(Nc1cccc([N+](=O)[O-])c1)N1CCc2ccccc2C1	inactive	–
CC(C)C(NS(=O)(=O)c1cccs1)C(=O)Nc1nc(C(C)(C)C)cs1 (centres undefined)	11.2 µM (active)	–
COc1ccc(NC(=O)CCCNC(=O)Cn2cnc3sc4c(c3c2=O)CCCC4)cc1OC	inactive	–
CCOc1cccc(-c2nn3c(-c4ccccn4)nnc3s2)c1	–	-2.44% [at 10 µM]
CCOc1ccc(CN2CCN(Cc3c[nH]c4ccccc34)CC2)cc1	inactive	–
O=C1CSC(c2ccccc2)N1c1nc(-c2ccc(Cl)cc2Cl)cs1 (centres undefined)	inactive	–
CC1CCN(C(=O)CCc2nnc3ccc(NCc4ccco4)nn23)CC1	inactive	–
O=C(NCCNc1ccc([N+](=O)[O-])cc1Cl)c1ccccc1F	–	-13.1% [at 1.91 µM]
COc1ccc(-n2c(SCC(=O)OC(C)C)nnc2-c2ccccn2)cc1	inactive	–
CCCc1ccc(OCC(O)CN2CCN(C(=O)OCC)CC2)cc1 (centres undefined)	inactive	–
COc1ccc(C(=O)C2CCCN(C(=O)c3cc(C)on3)C2)cc1F (centres undefined)	inactive	–
Cc1ccc(C(=O)NCCNC(=O)c2cnccn2)cc1	inactive	–
Cc1ccccc1OCC(=O)Nc1ccc(S(=O)(=O)N2CCOCC2)cc1	inactive	–
